Screening results as filed in PubChem.
In the library only some 6.9% were active in any assay of this set; here they are far more common.
NS3h inh CB = blocks HCV NS3 helicase binding to DNA; NS3h Cy5-dT15 DNA binding, fluorescence polarization; inhibition, % at 100 µM; hit rate 1.6% among 16,000;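 active means inhibition above the average over every tested compound plus 3 SD, cut at about 40% in these data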
Cy5 interf NS3h = enhances or quenches Cy5 fluorescence in NS3h assay | Cy5-dT15 DNA with NS3h, fluorescence interference; actives lie on both sides; signal over control mean, under 1 quenches | AID 720488 | fluorescence interference ratio at 100 µM | hit rate 6% among 16,000;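 active means compound fluorescence over control fluorescence at most 0.8, a quencher, or at least a set upper limit, an enhancer; inactive means ratio between 0.8 and the set upper limit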
Numbers without * were called inactive.

SMILES	NS3h inh CB	Cy5 interf NS3h
CC(NC(=O)C(=O)NCC1CCNCC1)c1ccccc1 (stereo not given)	3.3	0.948
COc1ccc(C2CC(C(F)(F)F)n3ncc(C(=O)N(C)Cc4ccccc4)c3N2)cc1OC (stereo not given)	27.6	0.598*
CCOc1cc(C(=O)Nc2ccc(F)cc2)cc(OCC)c1OCC	16.8	0.705*
O=C1S/C(=C\c2cccs2)C(=O)N1c1ccccc1	1.2	0.637*
Cc1cc([N+](=O)[O-])ccc1-c1ccc(/C=C2\SC(=O)N(c3cccc(Cl)c3)C2=O)o1	1.9	1.06
CCOc1ccc(N2C(=O)NC(=O)/C(=C/C=C/c3ccco3)C2=O)cc1	32.6	1.01
COC(=O)C1=C(C)N(c2cccc(C)c2)C(=O)/C1=C\c1ccccc1[N+](=O)[O-]	28.1	0.99
O=C(O)C(Cc1ccccc1)N1C(=O)/C(=C/c2ccc(Br)cc2)SC1=S (stereo not given)	4.8	0.986
COCCNC(=O)CN(c1ccccc1OC)S(=O)(=O)c1ccccc1	0.3	1.06
CCOc1ccccc1NC(=O)CSc1nnc(C)s1	0.3	0.682*
O=[N+]([O-])c1ccc(-c2noc(-c3ccccc3Br)n2)cc1	-8.7	0.76*
CC(O)c1ccc(NC(=O)c2cnn3c2NC(c2ccc(F)cc2)CC3C(F)(F)F)cc1 (stereo not given)	23.5	0.482*
O=C(Nc1ccccc1C(F)(F)F)c1cnn2c(C(F)(F)F)cc(-c3ccccc3)nc12	11.9	1.06
O=C1/C(=C/c2cccc([N+](=O)[O-])c2)SC(=S)N1C1CCS(=O)(=O)C1 (stereo not given)	15.4	0.348*
COC(=O)CN(c1ccc(Br)cc1)S(C)(=O)=O	8.8	0.994
Cc1ccccc1N1CCN(C(=S)c2ccc(N(C)C)cc2)CC1	10.5	1.01
CC1=NN(c2ccc(C)c(C)c2)C(=O)/C1=C/c1ccc([N+](=O)[O-])o1	20.4	0.675*
O=C(c1ccc(S(=O)(=O)N2CCCC2)cc1)N1CCN(c2ccccc2)CC1	4.1	0.912
Cc1ccc(N2CN=C(c3ccccc3)NC2=S)cc1	14.1	0.753*
O=C(c1ccc(Cl)cc1)N1CCN=C1c1ccccc1	2.2	0.643*
CCOC(=O)c1c(NC(=S)Nc2ccc(OC)cc2)sc2c1CCCCC2	5.7	1.11
COc1ccc(N2C(=O)CC(Cc3ccc(Cl)cc3)C2=O)cc1 (stereo not given)	21.3	0.687*
O=C(NCc1ccccc1)c1nn2c(C(F)(F)F)cc(-c3cccs3)nc2c1Cl	17.8	1.01
CCN1C(=O)/C(=C\c2cccc(C)c2)SC1=S	-2.3	0.94
C=CCN1C(=O)/C(=C\c2cc(Br)c(OCc3ccc(F)cc3)c(OC)c2)SC1=S	-8.8	1.15
SMILES	NS3h inh CB	Cy5 interf NS3h
CSc1ccc(/C=C(/NC(=O)c2ccccc2)c2nc3ccccc3[nH]2)cc1	5.0	0.997
CCc1ccccc1N1C(=O)/C(=C/c2cc(C)n(C)c2C)C(=O)NC1=S	10.0	1.24*
CN1CCN(C(=O)CCN2C(=O)/C(=C/c3cccs3)SC2=S)CC1	0.3	0.577*
CSc1ccc(S(=O)(=O)N(CC(=O)Nc2ccc(C(C)=O)cc2)c2ccc(C)cc2)cc1	16.8	0.73*
O=C(c1ccccc1)c1ccc(C(=O)N(CCCCN2C(=O)c3ccccc3C2=O)c2ccc(F)cc2F)cc1	10.9	1.13
C=CCOc1ccc(/C=C/C(=O)c2ccc(C)cc2)cc1	-0.7	1.03
CC(C1CC1)N(Cc1ccccc1)C(=O)c1ccc(F)cc1 (stereo not given)	9.6	0.594*
Cc1ccc(NC(=O)C(c2ccccc2)c2ccccc2)c(C)c1	12.5	0.935
O=C1N=c2ccccc2=C1c1sc(=S)n(-c2ccc(F)cc2)c1O	-5.2	0.991
CC(C)(C)c1ccc(C(CC(=O)c2ccc(Br)cc2)S(=O)(=O)c2ccccc2)cc1 (stereo not given)	18.0	0.539*
O=C(Nc1ccccc1)Nc1nnc(-c2ccccc2)s1	6.9	1.1
CCOc1cccc(C(=O)Nc2nc3ccc(C)cc3s2)c1	0.3	0.689*
CCCCn1c(CN2C(=O)c3ccccc3C2=O)nc2ccccc2c1=O	-1.8	1.01
COc1cc(C=C2C(=O)NC(=S)NC2=O)cc(Br)c1O	30.6	1
CN1CCN(c2ccc([N+](=O)[O-])c(NCc3ccc(Cl)cc3)c2)CC1	15.2	0.957
O=C(Oc1ccc(Cl)cc1Cl)c1c(F)cccc1F	8.1	0.898
O=C(Nc1ccncc1)Nc1ccccn1	4.7	1.01
O=C1NN(c2ccccc2)C(=O)/C1=C/c1cccc(Cl)c1Cl	47.1*	0.993
COc1ccccc1CC(=O)NCc1ccco1	-7.5	0.874
COc1cc(/C=C2\C(=O)NC(=O)N(c3cc(C)cc(C)c3)C2=O)cc(OC)c1O	7.9	1.06
O=C(Nc1c(C(=O)N2CCC(Cc3ccccc3)CC2)cnn1-c1ccccc1)c1cccc(F)c1	6.3	1
O=C(Nc1nc2ccccc2s1)c1ccc(-c2ccccc2)cc1	34.8	0.526*
CCOC(=O)N1CCN(C(=O)COc2ccc3ccccc3c2)CC1	3.6	1.08
CC(=O)ON=C1c2cc(S(=O)(=O)N(C)C)ccc2-c2ccc(S(=O)(=O)N(C)C)cc21	13.3	0.608*
COc1ccc(OCC(=O)N2c3ccc(C)cc3-c3c(ssc3=S)C2(C)C)cc1	15.6	0.961
SMILES	NS3h inh CB	Cy5 interf NS3h
N#C/C(=C\c1ccc(-c2ccccc2F)o1)c1nn(-c2ccccc2)c(N)c1C#N	11.8	1.08
Cc1cccc(/C=C2\C(=O)NN(c3ccccc3)C2=O)c1	23.7	0.924
O=C(O)c1cccc2c(Br)ccc(C(=O)O)c12	3.1	0.677*
COc1cc(/C=C2/C(=O)N(c3ccccc3)N=C2C)cc(I)c1O	16.8	0.694*
COCCNC(=O)CN(c1ccc(F)cc1)S(=O)(=O)c1ccccc1	5.8	1.12
C/C(=N/N1CCN(Cc2ccccc2Cl)CC1)c1ccccc1O	11.6	1.04
Cc1cc(/C=C2/NC(=O)NC2=O)c(C)n1-c1cccc(Cl)c1	6.4	0.946
O=C(/C=C/c1ccco1)Nc1ccc(Br)cn1	-1.9	0.95
Cc1cc(N2CCN(c3ncccn3)CC2)n2c(nc3ccccc32)c1C#N	6.8	0.981
O=C(Nc1ccc(Cl)cn1)c1cc(I)ccc1Cl	-1.9	1.08
O=C(NCc1ccncc1)/C(=C/c1ccc(F)cc1)NC(=O)c1ccccc1	8.5	0.873
Cc1cc(/C=N\n2cnnc2)c(C)n1-c1ccccc1	-6.1	1
C=CCSC1=C(C#N)C2(CCCCC2)C(C#N)C(=O)N1 (stereo not given)	3.2	1.02
CCOC(=O)c1c(-c2ccc(C)cc2)csc1NC(=O)c1ccccc1F	7.3	1.14
COc1ccc2c(c1)OCC/C2=N/OC(=O)c1ccc(C)cc1	20.2	1.01
CCOc1ccccc1/C=C/C(=O)c1ccc(Br)cc1	1.3	1
COc1ccc(C(=O)OCCCN2C(=O)c3ccccc3C2=O)cc1	8.7	0.616*
Cc1ccc(-c2ccc(/C=C3/SC(=S)NC3=O)o2)cc1Cl	6.1	0.768*
CCCOc1ccc(C(=O)Nc2ccc(I)cc2Cl)cc1	16.9	0.994
COc1ccc(C2C(=C(O)c3ccc(Cl)cc3)C(=O)C(=O)N2CCCC(=O)O)cc1 (stereo not given)	-43.6	0.149*
